Consider 13 compounds from PubChem BioAssay (NCI).

This is part of a sample that, as a whole, favours compounds with a hit. Of some 83,000 tested, about 20% had one in any assay.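 Treatment: one concentration, 48 hours, 96-well format. Scoring: percent growth, with anything below 10 considered active.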 Unmarked numbers belong to inactive results. Activity calls are given as the source filed them.

Among the test systems are HCT-15 colon; HT29 colon; SNB-75 CNS; SNB-19 CNS; U251 CNS; PC-3 prostate; SK-MEL-5 melanoma; UACC-62 melanoma; LOX IMVI melanoma; SK-MEL-28 melanoma.
What all share (assay): NCI-60 one-dose screen, 48 h (100 = growth as untreated, 0 = no growth, -100 = all killed)
Holding throughout (settings): 10 µM unless noted

Turning to `COc1cc(OCc2cccc(-c3ccc4c(c3)OCCO4)c2C)cc(OC)c1C=O`, the growth in the test on HCT-15 colon was 60.1%; with HT29 colon it was 67.6%; with SNB-75 CNS, 81.2%; in the test with SNB-19 CNS, 72.7%; in the test on U251 CNS, 85.6%; with PC-3 prostate, 65.5%. Besides, the growth was -9.95% (active) in the test with SK-MEL-5 melanoma, 38% in the test on UACC-62 melanoma, 58.7% with LOX IMVI melanoma and 67.1% with SK-MEL-28 melanoma.

`Cn1nc(-c2ccc(Cl)cc2)nc2c(=O)n(C)c(=O)nc1-2`: the growth in the test on HCT-15 colon was -67.5% (active); in the test on HT29 colon it was -77.3% (active); in the test with SNB-75 CNS, -100% (active); in the test with SNB-19 CNS it was -84.5% (active); with U251 CNS, -82.6% (active); in the test with PC-3 prostate it was 16.6%. Besides, the growth in the test with SK-MEL-5 melanoma was -98.5% (active); with UACC-62 melanoma, -55.2% (active); in the test on LOX IMVI melanoma it was -58.6% (active); in the test on SK-MEL-28 melanoma, -64.4% (active).

`O=C(Cn1cc(CSc2nc3ccccc3o2)nn1)Nc1ccc([N+](=O)[O-])cc1`: the growth in the test on HCT-15 colon is 106%; with HT29 colon, 93.9%; in the test with SNB-75 CNS, 79.4%; in the test with SNB-19 CNS it was 96.3%; in the test with U251 CNS it was 97.9%; with PC-3 prostate, 92%. The growth with SK-MEL-5 melanoma was 99.1%; in the test with UACC-62 melanoma it was 68.5%; in the test with LOX IMVI melanoma, 94.5%; in the test on SK-MEL-28 melanoma, 105%.

With `O=[N+]([O-])c1ccc(Oc2cccc3c(Oc4ccc([N+](=O)[O-])cc4[N+](=O)[O-])cccc23)c([N+](=O)[O-])c1`, the growth is 100% in the test on HCT-15 colon; 97% in the test with HT29 colon; 81.6% in the test on SNB-75 CNS; 84.7% in the test with SNB-19 CNS; 87% with U251 CNS; 79.7% in the test with PC-3 prostate. In addition, the growth is 86.7% in the test on SK-MEL-5 melanoma, 76.5% in the test with UACC-62 melanoma, 78.4% with LOX IMVI melanoma and 110% with SK-MEL-28 melanoma.

On to `CCOC(=O)c1cc(C(=O)c2cc(OC)cc(OC)c2)n2ccccc12`, for which the growth is 25.6% with HCT-15 colon; 10.1% in the test with HT29 colon; 20.5% with SNB-75 CNS; 41.7% in the test with SNB-19 CNS; 38.6% with U251 CNS; 40.4% in the test with PC-3 prostate. Further, the growth is 27.4% with SK-MEL-5 melanoma, 30.9% with UACC-62 melanoma, 38.1% with LOX IMVI melanoma and 67.3% in the test on SK-MEL-28 melanoma.

`FC(F)(F)c1cc(N2CCCCC2)nc(NCCCNc2ccnc3cc(Cl)ccc23)n1`: the growth in the test on HCT-15 colon was 53.2%; in the test with HT29 colon it was 26.8%; in the test with SNB-75 CNS, 71.9%; in the test with SNB-19 CNS, 82.2%; with U251 CNS, 67.4%; in the test on PC-3 prostate, 45.4%. Besides, the growth is 27.1% with SK-MEL-5 melanoma, 61.9% with UACC-62 melanoma, 65.8% with LOX IMVI melanoma and 76.7% in the test with SK-MEL-28 melanoma.

`N=C(N)c1ccc(-c2ccc(-c3ccc(Cl)cc3Cl)s2)nc1`: the growth in the test on HCT-15 colon is -15.2% (active); in the test with HT29 colon, 4.27% (active); in the test with SNB-75 CNS, 92.4%; in the test with SNB-19 CNS, 56.3%; with U251 CNS it was -10.6% (active); with PC-3 prostate, 73.2%. Also, the growth in the test with SK-MEL-5 melanoma was 97.7%; in the test on UACC-62 melanoma, 103%; in the test on LOX IMVI melanoma, -67.9% (active); in the test with SK-MEL-28 melanoma it was 116%.

With `COc1ccc(-c2ccc(-c3ccc(C(=N)N)o3)o2)cc1`, the growth in the test with HCT-15 colon was -7.49% (active); in the test on HT29 colon, -9.08% (active); in the test on SNB-75 CNS, 43.6%; in the test on SNB-19 CNS it was 15.5%; with U251 CNS, -29.3% (active); with PC-3 prostate, 25.5%. The growth in the test with SK-MEL-5 melanoma was 25.6%; with UACC-62 melanoma it was -61.1% (active); in the test with LOX IMVI melanoma, -58.1% (active); in the test on SK-MEL-28 melanoma it was 71.1%.

`Cc1nc2sc(C(=O)Nc3ccccc3)c(N)c2cc1C(O)c1ccccc1` (stereo not given): the growth with HCT-15 colon is 9.11% (active); in the test with HT29 colon, 11.9%; in the test on SNB-75 CNS it was 36.9%; in the test on SNB-19 CNS, 23.5%; in the test on U251 CNS, 16.9%; with PC-3 prostate, 21.6%. The growth in the test with SK-MEL-5 melanoma was 4.19% (active); in the test with UACC-62 melanoma it was 34.6%; with LOX IMVI melanoma, 26.9%; in the test with SK-MEL-28 melanoma, 65.7%.

Consider `CCCN1C(=O)N(CCC)C2C1NC(=S)N2/N=C/C=C/c1ccccc1OC` (stereo not given), for which the growth in the test on HCT-15 colon was 19.3%; in the test on HT29 colon, 2.43% (active); with SNB-75 CNS, -17.4% (active); in the test with SNB-19 CNS, 24.6%; in the test on U251 CNS, 11.9%; in the test on PC-3 prostate it was 28.7%. For the same compound, the growth was 26.9% in the test with SK-MEL-5 melanoma, 28.5% with UACC-62 melanoma, 41% in the test with LOX IMVI melanoma and 50% in the test on SK-MEL-28 melanoma.

For the compound `CCN(CC)CCOc1ccc(/C(=C(\C)Cc2ccc(OC)cc2)c2ccc(O)cc2)cc1`, the growth is 5.11% (active) in the test with HCT-15 colon; -70.5% (active) in the test on HT29 colon; 25.1% in the test with SNB-75 CNS; 26.6% with SNB-19 CNS; -30.3% (active) in the test with U251 CNS; 15.2% with PC-3 prostate. Further, the growth with SK-MEL-5 melanoma is -96.4% (active); in the test with UACC-62 melanoma, -70.7% (active); with LOX IMVI melanoma, -64.9% (active); in the test with SK-MEL-28 melanoma, -71% (active).

As for `C=CN(C(=O)N1CCN(c2cc3c(cc2F)c(=O)c(C(=O)O)cn3C2CC2)CC1)c1nc(-c2ccc(C)cc2)cs1`, the growth with HCT-15 colon was 9.38% (active); in the test with HT29 colon, 6.66% (active); in the test on SNB-75 CNS it was 14.4%; in the test on SNB-19 CNS it was 18.5%; with U251 CNS, 11.4%; with PC-3 prostate, 14.7%. For the same compound, the growth in the test on SK-MEL-5 melanoma is 26.6%; in the test on UACC-62 melanoma, 29.2%; in the test on LOX IMVI melanoma it was 8.56% (active); in the test on SK-MEL-28 melanoma, 42.1%.

For `Nc1nc(N)c2c(n1)NC(c1ccc3c(c1)OCO3)CC(c1cccc(Nc3ccncc3)c1)=N2` (stereo not given), the growth in the test with HCT-15 colon was 98.4%; in the test with HT29 colon, 61.3%; in the test with SNB-75 CNS, 66.9%; in the test with SNB-19 CNS, 94.5%; with U251 CNS, 80.8%; in the test with PC-3 prostate, 50.8%. Further, the growth in the test on SK-MEL-5 melanoma was 90%; with UACC-62 melanoma, 87.6%; in the test with LOX IMVI melanoma, 48.5%; in the test on SK-MEL-28 melanoma, 108%.
